From PubChem BioAssay (NCI) come the findings set out here.

Assay [1] can be described thus: NCI Yeast Anticancer Drug Screen. Data for the rad50 strain (AID 155).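 Also: 0% = growth of vehicle-only cultures of the same strain.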 The following applies: S. cerevisiae rad50 strain growth inhibition, hits give high values. A digest of the protocol: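 Yeast carrying a defined DNA repair defect were exposed to test compounds, and growth was compared with vehicle-treated controls to give percent inhibition.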
Assay [2] can be described thus: NCI Yeast Anticancer Drug Screen. Data for the mec2-1 strain (AID 157). The settings on record: S. cerevisiae mec2-1 strain, hits give high values. An outline of the steps: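 Test agents were screened against the mec2-1 yeast strain, with defined DNA repair or cell cycle alteration. Growth was scored as inhibition against vehicle-only controls.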
Assay [3] is described as follows: NCI Yeast Anticancer Drug Screen. Data for the sgs1 mgt1 strain (AID 161).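 Also: 0% = growth of cultures given vehicle only.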 The following applies: S. cerevisiae sgs1 mgt1 strain, hits give high values. A digest of the protocol:
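Mutant yeast exposed to compound; growth scored against vehicle-only wells.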

A short description of assay [4]: NCI Yeast Anticancer Drug Screen. Data for the cln2 rad14 strain (AID 165).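 Also: 0% = growth equal to vehicle treated cultures.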 The following applies: S. cerevisiae cln2 rad14 strain, hits give high values. A digest of the protocol:
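Growth of compound-exposed yeast (cln2 rad14 genotype) measured and expressed as inhibition relative to vehicle.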

The nature of assay [5]: NCI Yeast Anticancer Drug Screen. Data for the bub3 strain (AID 167). The following applies: S. cerevisiae bub3 mutant strain, hits give high values. A digest of the protocol:
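Compounds were applied to a genetically altered yeast strain carrying a cell-cycle control defect. Growth inhibition was scored against vehicle-treated controls.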

Assay [6] can be described thus: NCI Yeast Anticancer Drug Screen. Data for the mlh1 rad18 strain (AID 175). The following applies: S. cerevisiae mlh1 rad18 strain growth inhibition, hits give high values. A digest of the protocol: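 In this whole-cell yeast screen, a strain with altered DNA damage repair is challenged with compound, and its growth is measured against matched vehicle-treated controls.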

[7] abbreviates: at 5.0 µM (retest, dose inferred, filed as 0.5).
[8] abbreviates: at 50.0 µM (retest, dose inferred, filed as 5.0).

About 79,000 compounds went through this panel and 15% of them were active in at least one assay; those are over-represented in the sample as a whole. Unmarked numbers belong to inactive results. Active and inactive are the calls of the source. Rule as the data show it: active = growth inhibition above about 70%; inactive = the rest.

As to `Cc1cc(C)c2c(c1)sc1nncn12`, the growth inhibition in assay [1] (setting [7]) was 62%; in assay [1] (setting [8]), 96% (active); in assay [1] (at 50.0 µM) it was 97.9% (active); in assay [2] (setting [7]), 57%; in assay [2] (setting [8]), 96% (active); in assay [2] (at 50.0 µM), 97.8% (active). Moreover, the growth inhibition in assay [3] (setting [7]) was 53%; in assay [3] (setting [8]), 97% (active); in assay [3] (at 50.0 µM), 96% (active); in assay [4] (setting [7]), 46%; in assay [4] (setting [8]), 96% (active); in assay [4] (at 50.0 µM) it was 97.6% (active). The growth inhibition was 70% (active) in assay [5] (setting [7]); 97% (active) in assay [5] (setting [8]); 98.9% (active) in assay [5] (at 50.0 µM); 93% (active) in assay [6] (setting [7]); 97% (active) in assay [6] (setting [8]); 98.9% (active) in assay [6] (at 50.0 µM).

Take `COc1ccccc1NC(=O)C1=C(C)NC(C)=C(C(=O)Nc2ccccc2OC)C1c1ccccc1[N+](=O)[O-]`: the growth inhibition was 13% in assay [1] (setting [7]); 13% in assay [1] (setting [8]); 68% in assay [1] (at 50.0 µM); 4% in assay [2] (setting [7]); 4% in assay [2] (setting [8]); 69.1% in assay [2] (at 50.0 µM). Further, the growth inhibition is 2% in assay [3] (setting [7]); 2% in assay [3] (setting [8]); 60.9% in assay [3] (at 50.0 µM); 0% in assay [4] (setting [7]); 0% in assay [4] (setting [8]); 12% in assay [4] (at 50.0 µM). The growth inhibition in assay [5] (setting [7]) was 5%; in assay [5] (setting [8]), 5%; in assay [5] (at 50.0 µM), 65.7%; in assay [6] (setting [7]), 13%; in assay [6] (setting [8]), 13%; in assay [6] (at 50.0 µM), 48.4%.

For the compound `O=C1C(=O)c2ccccc2C(O)=C1C(c1ccccc1)c1ccccc1`, the growth inhibition in assay [1] (setting [7]) was 42%; in assay [1] (setting [8]), 82% (active); in assay [1] (at 50.0 µM) it was 53.5%; in assay [2] (setting [7]), 39%; in assay [2] (setting [8]), 85% (active); in assay [2] (at 50.0 µM), 66%. Besides, the growth inhibition in assay [3] (setting [7]) was 57%; in assay [3] (setting [8]), 91% (active); in assay [3] (at 50.0 µM), 82.5% (active); in assay [4] (setting [7]), 27%; in assay [4] (setting [8]), 83% (active); in assay [4] (at 50.0 µM), 58.2%. Also, the growth inhibition in assay [5] (setting [7]) was 18%; in assay [5] (setting [8]), 83% (active); in assay [5] (at 50.0 µM), 60.6%; in assay [6] (setting [7]) it was 54%; in assay [6] (setting [8]) it was 90% (active); in assay [6] (at 50.0 µM) it was 62%.

For `CCOc1nc(N)nc(C)c1N=Nc1ccc(Br)cc1`, the growth inhibition is 9% in assay [1] (setting [7]); 90% (active) in assay [1] (setting [8]); 70.2% (active) in assay [1] (at 50.0 µM); 0% in assay [2] (setting [7]); 32% in assay [2] (setting [8]); 2.6% in assay [2] (at 50.0 µM). For the same compound, the growth inhibition in assay [3] (setting [7]) is 4%; in assay [3] (setting [8]) it was 72% (active); in assay [3] (at 50.0 µM), 22.2%; in assay [4] (setting [7]) it was 4%; in assay [4] (setting [8]) it was 30%; in assay [4] (at 50.0 µM), -9.65%. For the same compound, the growth inhibition in assay [5] (setting [7]) is 4%; in assay [5] (setting [8]) it was 88% (active); in assay [5] (at 50.0 µM), 75.9% (active); in assay [6] (setting [7]), 17%; in assay [6] (setting [8]), 98% (active); in assay [6] (at 50.0 µM), 35.1%.

As for `CC(=O)N/N=C/c1ccc([N+](=O)[O-])o1`, the growth inhibition in assay [1] (setting [7]) was 13%; in assay [1] (setting [8]), 34%; in assay [1] (at 50.0 µM), 70.2% (active); in assay [2] (setting [7]), 2%; in assay [2] (setting [8]) it was 22%; in assay [2] (at 50.0 µM) it was 43.1%. Besides, the growth inhibition is 12% in assay [3] (setting [7]); 50% in assay [3] (setting [8]); 81.8% (active) in assay [3] (at 50.0 µM); 5% in assay [4] (setting [7]); 13% in assay [4] (setting [8]); 35.5% in assay [4] (at 50.0 µM). Also, the growth inhibition in assay [5] (setting [7]) was 5%; in assay [5] (setting [8]), 22%; in assay [5] (at 50.0 µM) it was 58.5%; in assay [6] (setting [7]) it was 17%; in assay [6] (setting [8]) it was 61%; in assay [6] (at 50.0 µM) it was 84.8% (active).

With `Oc1cc(F)ccc1-c1ccc(F)cc1`, the growth inhibition in assay [1] (setting [7]) is -5%; in assay [1] (setting [8]), 98% (active); in assay [1] (at 50.0 µM), 72.5% (active); in assay [2] (setting [7]), 20%; in assay [2] (setting [8]) it was 99% (active); in assay [2] (at 50.0 µM), 85% (active). The growth inhibition in assay [3] (setting [7]) was 13%; in assay [3] (setting [8]), 97% (active); in assay [3] (at 50.0 µM), 47.4%; in assay [4] (setting [7]), -9%; in assay [4] (setting [8]), 98% (active); in assay [4] (at 50.0 µM), 60.3%. Moreover, the growth inhibition in assay [5] (setting [7]) is -12%; in assay [5] (setting [8]) it was 99% (active); in assay [5] (at 50.0 µM), 75.7% (active); in assay [6] (setting [7]) it was -6%; in assay [6] (setting [8]) it was 98% (active); in assay [6] (at 50.0 µM), 84.7% (active).

As to `CC(C)N(CCO)CC(O)Cn1cnc2c(N)ncnc21` (stereo not given) (tested in a mixture with another compound), the growth inhibition in assay [1] (setting [7]) was -17%; in assay [1] (setting [8]) it was 0%; in assay [1] (at 50.0 µM), -37.5%; in assay [2] (setting [7]) it was -9%; in assay [2] (setting [8]) it was -8%; in assay [2] (at 50.0 µM) it was 7.75%. In addition, the growth inhibition was -14% in assay [3] (setting [7]); 1% in assay [3] (setting [8]); -15.6% in assay [3] (at 50.0 µM); -18% in assay [4] (setting [7]); -6% in assay [4] (setting [8]); 40.2% in assay [4] (at 50.0 µM). In addition, the growth inhibition in assay [5] (setting [7]) is -8%; in assay [5] (setting [8]) it was -6%; in assay [5] (at 50.0 µM), -4.65%; in assay [6] (setting [7]) it was -8%; in assay [6] (setting [8]) it was -5%; in assay [6] (at 50.0 µM), 43%.

`O=C(Cc1nc2ccccc2s1)C(=O)Nc1ccc(Cl)cc1`: the growth inhibition is 2% in assay [1] (setting [7]); 4% in assay [1] (setting [8]); 8% in assay [1] (at 50.0 µM); -1% in assay [2] (setting [7]); 2% in assay [2] (setting [8]); 23.1% in assay [2] (at 50.0 µM). Besides, the growth inhibition in assay [3] (setting [7]) was 4%; in assay [3] (setting [8]), 0%; in assay [3] (at 50.0 µM), 17.5%; in assay [4] (setting [7]), 2%; in assay [4] (setting [8]) it was 2%; in assay [4] (at 50.0 µM), 75% (active). Further, the growth inhibition in assay [5] (setting [7]) is 5%; in assay [5] (setting [8]), -2%; in assay [5] (at 50.0 µM), 63.5%; in assay [6] (setting [7]) it was 1%; in assay [6] (setting [8]), 7%; in assay [6] (at 50.0 µM), 3.3%.

As to `S=C(Nc1cc(Cl)cc(Cl)c1)SCc1ccccc1`, the growth inhibition is 33% in assay [1] (setting [7]); 78% (active) in assay [1] (setting [8]); 99.1% (active) in assay [1] (at 50.0 µM); 25% in assay [2] (setting [7]); 54% in assay [2] (setting [8]); 99.5% (active) in assay [2] (at 50.0 µM). Also, the growth inhibition is 30% in assay [3] (setting [7]); 74% (active) in assay [3] (setting [8]); 99.2% (active) in assay [3] (at 50.0 µM); -9% in assay [4] (setting [7]); 48% in assay [4] (setting [8]); 98.7% (active) in assay [4] (at 50.0 µM). Moreover, the growth inhibition in assay [5] (setting [7]) was 4%; in assay [5] (setting [8]), 68%; in assay [5] (at 50.0 µM), 99.2% (active); in assay [6] (setting [7]), 31%; in assay [6] (setting [8]) it was 82% (active); in assay [6] (at 50.0 µM), 99.3% (active).

For the compound `O=C1OCC/C1=C1/CCOC1`, the growth inhibition in assay [1] (setting [7]) was 73% (active); in assay [1] (setting [8]), 97% (active); in assay [1] (at 50.0 µM), 99.2% (active); in assay [2] (setting [7]), 65%; in assay [2] (setting [8]), 98% (active); in assay [2] (at 50.0 µM), 99.3% (active). The growth inhibition in assay [3] (setting [7]) was 82% (active); in assay [3] (setting [8]), 98% (active); in assay [3] (at 50.0 µM), 50.3%; in assay [4] (setting [7]), 51%; in assay [4] (setting [8]), 97% (active); in assay [4] (at 50.0 µM), 98.8% (active). Further, the growth inhibition is 61% in assay [5] (setting [7]); 97% (active) in assay [5] (setting [8]); 99.2% (active) in assay [5] (at 50.0 µM); 78% (active) in assay [6] (setting [7]); 97% (active) in assay [6] (setting [8]); 99.5% (active) in assay [6] (at 50.0 µM).
